Records with an inconclusive call do not appear. Entries that show only a call come without a potency. A number with no mark means an inactive call. Calls of active or inactive are those of the source. Unless noted, calls come from the whole dose curve; as a rule, active = well fitted curve in the direction sought with a large enough effect; inconclusive = small, poorly fitted or top-dose-only effect, or another doubt; inactive = no such curve, though single readings can be large; an effect the other way counts as inactive or inconclusive.
How the values were obtained:
[1] = target: Aldehyde dehydrogenase, mitochondrial (Homo sapiens) (UniProt P05091); experiment: qHTS for Inhibitors of the Aldehyde Dehydrogenase Family (ALDH2) Confirmatory screens (AID 2061303; active = well fitted inhibition curve with a large enough effect; title and protocol of this record describe different tests; note: nearly all actives have a fitted effect of over 45% in size; note: potency is the fitted concentration of half-maximal effect)
[2] = qHTS for Inhibitors of the Aldehyde Dehydrogenase Family (ALDH1A2, ALDH1A3, ALDH2, ALDH3A1) (AID 2061307); note: nearly all actives have a fitted effect of over 50% in size; for potency: test system not described further here; potency is the fitted concentration of half-maximal effect
[3] = target: Aldehyde dehydrogenase, mitochondrial (Homo sapiens) (UniProt P05091); experiment: qHTS for Inhibitors of the Aldehyde Dehydrogenase Family (ALDH2) Primary screen (AID 2061308); note: nearly all actives have a fitted effect of over 55% in size; note: potency is the fitted concentration of half-maximal effect
[4] = target: Retinal dehydrogenase 2 (Homo sapiens) (UniProt O94788); experiment: qHTS for Inhibitors of the Aldehyde Dehydrogenase Family (ALDH1A2) Confirmation screens (AID 2061314); note: nearly all actives have a fitted effect of over 65% in size; note: potency is the fitted concentration of half-maximal effect
[5] = target: Retinaldehyde dehydrogenase 3 (Homo sapiens) (UniProt P47895); experiment: qHTS for Inhibitors of the Aldehyde Dehydrogenase Family (ALDH1A3) Primary screen (AID 2061315); note: potency is the fitted concentration of half-maximal effect
[6] = target: Aldehyde dehydrogenase 1A1 (Homo sapiens) (UniProt P00352); experiment: qHTS for Inhibitors of the Aldehyde Dehydrogenase Family (ALDH1A1) Confirmatory screens (AID 2061316); note: nearly all actives have a fitted effect of over 65% in size; note: potency is the fitted concentration of half-maximal effect
[7] = BET inhibitor-based combinations targeting novel dependencies in MECOM-rearranged (r) AML: SET-2 cell line (AID 2202231); details: SET-2 AML cells viability, CellTiter-Glo luminescence, 48 h; viability: active compounds read low, series mostly up to about 46 µM; note: nearly all actives have a fitted effect of over 35% in size
Outline: (§1)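 Each compound was tested at eleven concentrations on cells seeded at 500/well. After two days' incubation, ATP-based luminescence reported viability; responses relative to DMSO and blank wells yielded AUC and cell-line-centred Z-AUC.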

[8] = BET inhibitor-based combinations targeting novel dependencies in MECOM-rearranged (r) AML: OCI-AML3 cell line (AID 2202232); details: Potency: OCI-AML3 viability; note: series mostly up to about 46 µM; nearly all actives have a fitted effect of over 35% in size
Outline: as §1

[9] = BET inhibitor-based combinations targeting novel dependencies in MECOM-rearranged (r) AML: UCSD-AML1 cell line (AID 2202235); note: series mostly up to about 46 µM; nearly all actives have a fitted effect of over 40% in size
Outline: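 First, 500 cells per well were seeded; next, drugs were pinned as 11-point doses; then plates sat 48 hr in the incubator; finally CellTiter-Glo was added and luminescence read, with AUC and Z-AUC computed.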

[10] = BET inhibitor-based combinations targeting novel dependencies in MECOM-rearranged (r) AML: AML-191 cell line (AID 2202236; note: nearly all actives have a fitted effect of over 35% in size)
Outline: as §1

[11] = BET inhibitor-based combinations targeting novel dependencies in MECOM-rearranged (r) AML: AML-194 cell line (AID 2202237; note: nearly all actives have a fitted effect of over 40% in size)
Outline: as §1

| Compound | Potency [1] | Potency [2] | Potency [3] | Potency [4] | Potency [5] | Potency [6] | viability [7] [%] | Potency [8] | Potency [9] | Potency [10] | Potency [11] |
| --- | --- | --- | --- | --- | --- | --- | --- | --- | --- | --- | --- |
| O=C(O)CSc1cc(NS(=O)(=O)c2ccc(Br)cc2)c2ccccc2c1O | 1.79 µM (active) | inactive | 7.08 µM (active) | 0.4 µM (active) | 0.631 µM (active) | 0.565 µM (active) | – | – | – | – | – |
| O=C(Nc1cccc([S+](=O)([O-])Nc2ccccc2F)c1)c1ccccc1 | inactive | inactive | inactive | inactive | inactive | inactive | – | – | – | – | – |
| O=C1CC(c2ccccc2)Cc2[nH]c(=O)c(-c3nc(-c4ccc(F)cc4)cs3)cc21 (stereo not drawn) | inactive | inactive | inactive | inactive | inactive | – | – | – | – | – | – |
| Cc1nnc(-c2cnn(C)c2N)n1CCc1ccccc1 | inactive | inactive | inactive | inactive | inactive | inactive | – | – | – | – | – |
| CC(C)c1ccccc1-c1nc2c(c(NCc3ccc(-c4cccnc4)cc3)n1)CCNC2 | inactive | inactive | inactive | inactive | inactive | inactive | – | – | – | – | – |
| NC(=O)C[C@H](N)C(=O)Nc1ccc(Cl)cc1C(=O)c1ccc[nH]1 | inactive | inactive | inactive | inactive | inactive | inactive | – | – | – | – | – |
| O=C(O)c1cccc(S(=O)(=O)Nc2nccs2)c1 | inactive | inactive | inactive | inactive | – | inactive | – | – | – | – | – |
| O=C1c2ccccc2C(=O)N1Cc1cccnc1 | inactive | inactive | inactive | inactive | inactive | inactive | – | – | – | – | – |
| Cc1ccc(OCCn2c(CCNC(=O)CCc3ccc(N)cc3)nc3ccccc32)cc1 | inactive | inactive | inactive | inactive | inactive | – | – | – | – | – | – |
| O=C(O)c1ccc(-n2cccc2/C=C2\SC(=O)N(Cc3ccccc3Cl)C2=O)cc1 | inactive | 7.12 µM (active) | inactive | 5.65 µM (active) | inactive | – | – | – | – | – | – |
| O=[N+]([O-])c1ccccc1CSc1nc2ncc(Br)cc2[nH]1 | inactive | inactive | inactive | inactive | inactive | 12.7 µM (active) | – | – | – | – | – |
| O=C(/C=C/c1ccc2c(c1)OCO2)Nc1cccc([S+](=O)([O-])Nc2ccccc2F)c1 | inactive | inactive | inactive | inactive | inactive | inactive | – | – | – | – | – |
| COc1ccc(C2Nc3ccccc3C(=O)N2Cc2ccccc2)cc1COc1cccc(C(F)(F)F)c1 (stereo not drawn) | inactive | inactive | inactive | 20.1 µM (active) | inactive | inactive | – | – | – | – | – |
| O=C1NS(=O)(=O)c2cc(Br)ccc21 | inactive | inactive | inactive | inactive | inactive | inactive | – | – | – | – | – |
| Nc1ccc2c(c1)S(=O)(=O)NC2=O | inactive | inactive | inactive | inactive | inactive | inactive | – | – | – | – | – |
| COc1cc(/C=C/C(=O)OC[C@H]2O[C@H](O[C@]3(CO)O[C@H](CO)[C@@H](O)[C@@H]3O)[C@H](O)[C@@H](O)[C@@H]2O)cc(OC)c1O | inactive | inactive | inactive | inactive | – | inactive | – | – | – | – | – |
| O=C(Cc1ccc(Cl)c(Cl)c1)Nc1ccc(S(=O)(=O)O)cc1 | inactive | inactive | inactive | inactive | inactive | inactive | – | – | – | – | – |
| COc1cc(/C=C/C(=O)O[C@H]2[C@H](OC(=O)/C=C/c3cc(OC)c(O)c(OC)c3)O[C@H](CO[C@@H]3O[C@H](CO)[C@@H](O)[C@H](O)[C@H]3O)[C@@H](O)[C@@H]2O)ccc1O | inactive | inactive | inactive | inactive | – | inactive | – | – | – | – | – |
| CCN(CC)c1cc2c(cc1S(=O)(=O)Nc1ccc(C)c(C)c1)CCC(=O)N2 | inactive | inactive | inactive | inactive | inactive | – | – | – | – | – | – |
| CN(Cc1ncc[nH]1)c1ncnc2ccc(-c3ccc4c(c3)OCO4)cc12 | inactive | inactive | inactive | inactive | inactive | inactive | – | – | – | – | – |
| N=c1c2c(ncn1-c1ccccc1)Oc1ccc3ccccc3c1C2c1ccc2c(c1)OCCO2 (stereo not drawn) | inactive | inactive | inactive | inactive | inactive | inactive | – | – | – | – | – |
| CC(=O)Nc1ccc(OC2=NS(=O)(=O)c3ccccc32)cc1 | inactive | inactive | inactive | inactive | inactive | inactive | – | – | – | – | – |
| Cc1ccc(OCCn2c(CCNC(=O)c3cccs3)nc3ccccc32)cc1 | inactive | inactive | inactive | 31.8 µM (active) | inactive | 12.7 µM (active) | – | – | – | – | – |
| O=C(CCCc1ccc2cccnc2n1)NCc1cc(-c2ccc(F)c(C(F)(F)F)c2)no1 | inactive | inactive | inactive | inactive | inactive | inactive | 106 | inactive | inactive | inactive | inactive |
| COc1cc([C@@H](O[C@@H]2O[C@H](CO)[C@@H](O)[C@H](O)[C@H]2O)[C@@H]2CO[C@H](c3ccc(O)c(OC)c3)[C@H]2CO)ccc1O | inactive | inactive | inactive | inactive | – | inactive | – | – | – | – | – |
| S=C(Nc1cc(Cl)ccn1)N1CCN(c2cccc(Cl)c2Cl)CC1 | 15.8 µM (active) | 3.98 µM (active) | inactive | 25.2 µM (active) | inactive | 3.18 µM (active) | – | – | – | – | – |
| CCCCNc1nc(C#N)nc(Nc2ccccc2)n1 | 2.51 µM (active) | 0.501 µM (active) | inactive | inactive | inactive | – | – | – | – | – | – |

Source: PubChem BioAssay (NCATS)
